What is called inhibition is the drop in the measured response relative to a control, in per cent.

Results on 17 compounds are retold here after ChEMBL document CHEMBL3433997, “St. Jude Leishmania screening dataset” (2016).

What all share (type): functional
The target of assay [1] is Solute carrier family 2, facilitated glucose transporter member 1 (Homo sapiens) (UniProt P11166). Put plainly: ST_JUDE_LEISH: Cytotoxicity at 2uM final concentration against transgenic Leishmania Mexicana promastigotes LmGLUT1 that are glucose transport deficient and complemented with the human glucose transporter GLUT1. Activity is measured by DNA content using SYBR green in vitro.
Sequence of Solute carrier family 2, facilitated glucose transporter member 1 (Homo sapiens) (P11166 whole entry): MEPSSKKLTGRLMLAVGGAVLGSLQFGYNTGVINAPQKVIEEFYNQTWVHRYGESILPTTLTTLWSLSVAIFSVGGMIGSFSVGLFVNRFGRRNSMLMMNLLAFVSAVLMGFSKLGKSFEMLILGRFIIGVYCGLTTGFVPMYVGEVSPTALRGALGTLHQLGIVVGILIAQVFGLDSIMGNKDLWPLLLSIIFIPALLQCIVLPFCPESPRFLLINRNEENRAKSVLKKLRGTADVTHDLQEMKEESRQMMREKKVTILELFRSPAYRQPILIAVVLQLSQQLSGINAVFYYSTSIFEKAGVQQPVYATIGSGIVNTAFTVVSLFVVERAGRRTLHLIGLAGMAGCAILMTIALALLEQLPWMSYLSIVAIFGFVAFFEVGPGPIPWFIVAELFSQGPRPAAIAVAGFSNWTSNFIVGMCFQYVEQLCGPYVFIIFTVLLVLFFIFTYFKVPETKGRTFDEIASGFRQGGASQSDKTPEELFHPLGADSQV

For assay [2], the target named is Hexose transporter 1 (Plasmodium falciparum) (UniProt O97467). The assay can be described thus: ST_JUDE_LEISH: Cytotoxicity at 2uM final concentration against transgenic Leishmania Mexicana promastigotes LmPfHT that are glucose transport deficient and complemented with the Plasmodium falciparum hexose transporter. Activity is measured by DNA content using SYBR green in vitro.

Assay [3] addresses Glucose transporter (Leishmania mexicana) (UniProt O61059). The assay can be described thus: ST_JUDE_LEISH: Cytotoxicity at 2uM final concentration against transgenic Leishmania Mexicana promastigotes LmGT2 that are glucose transport deficient and complemented with the L. Mexicana glucose transporter 2. Activity is measured by DNA content using SYBR green in vitro.

`Cc1cccc2nc(-c3cccc(-c4ccc(NC(=O)CN5CCN(C)CC5)cc4)c3)[nH]c12`: the inhibition was determined as 2.17% in assay [1], 3.31% in assay [2] and 0.62% in assay [3].
On the same counts, the results for `O=C(Nc1ccc(N2CCNCC2)cc1)c1ccn2ncc(-c3cccc(Cl)c3)c2n1` are 84.8%, 83.9% and 54.3%.
On the same counts, the results for `O=C(NCCc1cccc(Cl)c1Cl)c1ccc(N2CCN(c3ccncc3)CC2)nc1` are 38.6%, 16.9% and 21.8%.
On the same counts, the results for `COC(=O)c1cccc(CNCc2cccc(-c3ccc(-c4nc5ccccc5[nH]4)cc3)c2)c1` are 5.57%, 5.76% and 2.19%.
`Nc1nccc(-c2ccc3c(-c4cccc(F)c4)cnc(N)c3c2)n1`: the inhibition in assay [1] is -0.44%; in assay [2], 3.51%; in assay [3], -0.84%.
For the compound `O=C(NCCCCN1CCC(c2c[nH]c3ccccc23)CC1)c1ccc(-c2ccc(C(F)(F)F)cc2)cc1`, the values for the inhibition in assay [1], in assay [2] and in assay [3] were 0.97%, 0.63% and -0.72%, respectively.
With `CCN(CC)CCN(Cc1ccc(-c2ccc(C(F)(F)F)cc2)cc1)C(=O)Cn1c(CCc2c(F)ccc(F)c2F)nc(=O)c2ccccc21`, the inhibition in assay [1] came to 0.63%; in assay [2] it was 1.87%; in assay [3], 1.43%.
On the same counts, the results for `Cc1cc(F)ccc1-c1nc(N(C)CCN(C)C(=O)N(C)c2ccccc2)nc2c1ccc(=O)n2-c1c(F)cccc1F` are 2.99%, 3.18% and 9.88%.
Taken in the same sequence, the figures for `Cc1ccc(Nc2nc(N/N=C/c3ccccc3[N+](=O)[O-])nc(Nc3ccc([N+](=O)[O-])cc3)n2)cc1C` were 12.9%, 8.51% and 5.3%.
Turning to `CC(C)C[C@H](NC(=O)c1cc2cc(OCCN3CCNCC3)ccc2o1)C(=O)NC1CC[C@@H](C)N(C(=O)Nc2ccc(Cl)cc2)CC1=O` (stereo partly specified), the figures for the inhibition in assay [1], in assay [2] and in assay [3] were 3.2%, 5.04% and 3.85%, respectively.
Taken in the same sequence, the figures for `COc1cccc(CCNc2nc(NCc3ccccc3)c3cc(OC)c(OC)cc3n2)c1` were 7.51%, 5.93% and 1.86%.
For the compound `CCCCNc1cc(NCCCC)c2c(n1)[nH]c1ccccc12`, the inhibition worked out at 18.4% in assay [1], 16.6% in assay [2] and 4.43% in assay [3].
As to `FC(F)(F)c1cccc(Nc2nc3nonc3nc2NC2C3CC4CC(C3)CC2C4)c1` (stereo unspecified), the inhibition in assay [1] turned out to be 3.05%; in assay [2], 1.79%; in assay [3] it was 0.47%.
`Oc1cccc(Nc2nc(NCC3CCCO3)c3ccccc3n2)c1` (stereo unspecified): the figures for the inhibition in assay [1], in assay [2] and in assay [3] were 27%, 24.8% and 9.1%, respectively.
Taken in the same sequence, the figures for `COc1ccc(CN2CCC(CN3CC4(OC3=O)c3ccccc3-c3ccccc34)C2)c(O)c1` (stereo unspecified) were 10.8%, 9.02% and 11%.
Consider `CC(Cc1ccc(NC(=O)c2ccc(CC(C)NCc3ccc(Cl)c(Cl)c3)cc2)cc1)NCCc1cccc(Cl)c1` (stereo unspecified), for which the inhibition in assay [1] is 1.59%; in assay [2], -0.71%; in assay [3], -0.17%.
On the same counts, the results for `Cc1cc(N[C@@H](Cc2ccccc2)C(=O)NC2CCCC2)nc(NCCCOC(C)C)n1` are 7.62%, 3.46% and 0.61%.
